Measurements from PubChem BioAssay (EPA / NIEHS).
“And” between values parts separate entries of the source, which are not always exact repeats. Equal values may be shown once. More than one record can exist for a structure, and the calls need not agree. The source made the active and inactive calls. How the source made its calls: active means hit-call score of the fitted dose curve at least 0.9, where 1 is the maximum; inactive means score below 0.9.

Legend:
[1] = APR_HepG2_P-H2AX_72hr: Apredica 72-hour HepG2 Assay for H2AX Phosphorylation (AID 2282916); settings: imaging, actives raise or lower the signal;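 further: phospho-histone H2A.x immunostain intensity per cell marking DNA damage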
Method in brief: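 Human hepatoma HepG2 cells are dosed across ten concentrations (0.39 to 200 uM, 0.5% v/v DMSO) and incubated 72 hr. Phospho-histone H2A.x is then detected by antibody staining alongside c-Jun and Hoechst, and quantified by automated fluorescence imaging.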

[2] = APR_HepG2_MitoMembPot_72hr: Apredica 72-hour HepG2 Assay for Mitochondrial Membrane Potential (AID 2282917); settings: imaging, actives raise or lower the signal
Method in brief: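 HepG2 cells exposed 72 h to compounds at 0.39–200 uM (0.5% v/v DMSO, duplicates); MitoTracker Red CMXRos 250 nM loaded 30 min before 3.7% formaldehyde fixation, imaged by HCS fluorescence. Bidirectional fit versus DMSO.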

[3] = APR_HepG2_MitoticArrest_72hr: Apredica 72-hour HepG2 Assay for Mitotic Arrest (AID 2282918); settings: high-content imaging, actives raise or lower the signal
Method in brief: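 Using high-content imaging of fixed HepG2 cells, phospho-histone H3 signal was measured following a 72 hr incubation with ten-point compound dilutions up to 200 uM. DMSO served as the negative control and baseline for bidirectional curve fitting.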

[4] = APR_HepG2_MicrotubuleCSK_72hr: Apredica 72-hour HepG2 Assay for Microtubule CSK Stabilty (AID 2282919); settings: HepG2 microtubule cytoskeleton, high-content imaging, actives raise or lower the signal
Method in brief: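 Ten-point dosing (0.39–200 uM, 0.5% DMSO) of HepG2 for 72 hr, with taxol as the cytoskeletal positive control. The cells were formaldehyde-fixed and then stained with alpha-tubulin/Cy5 and Hoechst. Imaging at 20x used a −2 um Z offset for tubulin.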

[5] = APR_HepG2_P-H2AX_24hr: Apredica 24-hour HepG2 Assay for H2AX Phosphorylation (AID 2282920); settings: high-content imaging, actives raise or lower the signal
Method in brief: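 Human HepG2 liver cells, treated 24 hr with test chemicals (0.39–200 uM, final DMSO 0.5% v/v), are fixed and co-stained for phospho-H2A.x and c-Jun with Hoechst. Imaged intensity is fitted in both directions against DMSO controls.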

[6] = APR_HepG2_StressKinase_72hr: Apredica 72-hour HepG2 Assay for Stress Kinase (AID 2282921); settings: HepG2 stress kinase (phospho-c-Jun) imaging, actives raise or lower the signal
Method in brief: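 After a 72 h compound treatment spanning 0.39 to 200 uM, formaldehyde-fixed cells are labelled for phosphorylated c-Jun and nuclei, imaged by automated fluorescence microscopy, and activity is fitted in both directions relative to DMSO controls.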

[7] = APR_HepG2_StressKinase_24hr: Apredica 24-hour HepG2 Assay for Stress Kinase (AID 2282922); settings: HepG2 stress kinase (phospho-c-Jun) imaging, actives raise or lower the signal
Method in brief: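 After 24 hr compound treatment (up to 200 uM, final DMSO 0.5% v/v), HepG2 cells are fixed and multiplex-labeled; phospho-c-Jun intensity is captured by high-content fluorescence imaging and analyzed relative to DMSO.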

[8] = APR_HepG2_p53Act_72hr: Apredica 72-hour HepG2 Assay for p53 Activation (AID 2282923); settings: high-content imaging, actives raise or lower the signal;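 further: average cellular p53 protein immunofluorescence intensity in HepG2 cells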
Method in brief: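 Imaging-based endpoint: after 72 hr compound exposure (up to 200 uM, 0.5% DMSO), fixed and permeabilized monolayers were labelled with anti-p53 antibody and imaged; signal change in either direction was fitted relative to DMSO controls.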

[9] = APR_HepG2_MitoMass_72hr: Apredica 72-hour HepG2 Assay for Mitochondrial Mass (AID 2282924); settings: high-content imaging, actives raise or lower the signal;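 further: MitoTracker Red CMXRos stain intensity per cell imaged as mitochondrial mass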
Method in brief: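 Steps: treat HepG2 72 hr (0.39–200 uM, duplicate wells); load MitoTracker Red CMXRos, 250 nM, 30 min; fix with 3.7% formaldehyde, permeabilise with 0.5% Triton X-100; capture images, nuclei via Hoechst 33342; fit bidirectionally against DMSO.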

[10] = APR_HepG2_NuclearSize_72hr: Apredica 72-hour HepG2 Assay for Nuclear Size (AID 2282925); settings: high-content imaging, actives raise or lower the signal
Method in brief: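 Compounds (0.39–200 uM, final DMSO 0.5%) were applied to HepG2 for 72 hr. Cells were then formaldehyde-fixed, permeabilized and labelled with Hoechst 33342. Nuclear diameter was quantified from six images per well.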

[11] = ATG_CRE_CIS: Attagene CIS-FACTORIAL HepG2 Assay for human cAMP Responsive Element (CRE) binding protein 3 (AID 2282926); settings: HepG2 CRE cis-reporter, Attagene multiplexed mRNA; actives raise or lower the signal
Method in brief: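 Liver-derived HepG2, transfected with a CRE-containing reporter panel, exposed 24 h; transcript levels sized and quantified by capillary electrophoresis of labelled amplicons; signal changes either way referenced to vehicle.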

[12] = target: CCAAT/enhancer-binding protein beta (Homo sapiens) (UniProt P17676); assay: ATG_C_EBP_CIS: Attagene CIS-FACTORIAL HepG2 Assay for human CCAAT/Enhancer Binding Protein (C/EBP) beta (AID 2282927); settings: HepG2 Attagene cis-factorial transcription factor reporter; actives raise or lower the signal
Method in brief: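 Following a 24 h incubation with test chemical, transfected HepG2 cells yielded RNA whose reporter transcripts were quantified by RT-PCR and fluorescent capillary electrophoresis, with DMSO serving as baseline for bidirectional fitting.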

[13] = ATG_CMV_CIS: Attagene CIS-FACTORIAL HepG2 Assay for human CMV (Internal Marker) (AID 2282928); settings: HepG2 CMV promoter reporter, transcription factor profiling; actives raise or lower the signal;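 further: endpoint acts as a background internal control marker rather than a target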
Method in brief: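 Bidirectional fits against DMSO are applied to reporter mRNA, read by RT-PCR with capillary electrophoresis, from HepG2 cells exposed 24 h. The endpoint serves as an internal CMV background marker within the cis-factorial reporter panel.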

[14] = ATG_DR4_LXR_CIS: Attagene CIS-FACTORIAL HepG2 Assay for human Liver X Receptor (LXR), DR4 submotif (AID 2282929); settings: HepG2 Attagene DR4 cis-reporter, mRNA transcription; actives raise or lower the signal
Method in brief: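 Fluorescence intensity of labelled reporter cDNA fragments, separated by capillary electrophoresis, gives the signal. HepG2 cells bearing cis-regulated reporter constructs were treated 24 h; activity fitted bidirectionally relative to DMSO negative control.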

[15] = target: Aryl hydrocarbon receptor (Homo sapiens) (UniProt P35869); assay: ATG_Ahr_CIS: Attagene CIS-FACTORIAL HepG2 Assay for human Aryl Hydrocarbon Receptor (Ahr) (AID 2282930); settings: HepG2 AhR cis-factorial reporter transcription; actives raise or lower the signal
Method in brief: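 Values derive from bidirectional fitting against DMSO negative control. Underlying signal: cis-element reporter mRNA in transiently transfected HepG2, harvested 24 h post-dose and measured by RT-PCR plus capillary electrophoresis.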

[16] = ATG_AP_1_CIS: Attagene CIS-FACTORIAL HepG2 Assay for human Activator Protein 1 (AP-1) (AID 2282931); settings: HepG2 Attagene cis-factorial AP-1 reporter mRNA; actives raise or lower the signal
Method in brief: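 Multiplexed HepG2 reporter assay, 24 h dosing. mRNA induction detected by RT-PCR plus capillary electrophoresis. Activity fitted in both directions against DMSO.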

[17] = ATG_AP_2_CIS: Attagene CIS-FACTORIAL HepG2 Assay for human Activator Protein 2 (AP-2) (AID 2282932); settings: HepG2 AP-2 cis-reporter, Attagene transcription factor profiling; actives raise or lower the signal
Method in brief: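 Cells (HepG2) transfected with promoter-driven reporter constructs, treated 24 h. Total RNA reverse-transcribed, reporter cDNA PCR-amplified, FAM-labelled by primer extension, digested, resolved by capillary electrophoresis. Activity fitted both directions versus DMSO.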

[18] = target: Retinoic acid receptor alpha (Homo sapiens) (UniProt P10276); assay: ATG_DR5_RAR_CIS: Attagene CIS-FACTORIAL HepG2 Assay for human Retinoic Acid Receptor Alpha (RARE), DR5 submotif (AID 2282934); settings: HepG2 Attagene cis-factorial RARE DR5 reporter, mRNA; actives raise or lower the signal
Method in brief: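 Endpoint fitted in both directions relative to DMSO as negative control. It reflects DR5 cis-element reporter mRNA induction in transiently transfected HepG2 cells, measured 24 h after dosing through RT-PCR and fluorescent capillary electrophoresis.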

[19] = target: Transcription factor E2F1 (Homo sapiens) (UniProt Q01094); assay: ATG_E2F_CIS: Attagene CIS-FACTORIAL HepG2 Assay for human E2F Transcription Factor 1 (AID 2282935); settings: HepG2 Attagene cis-reporter, E2F reporter RNA transcripts; actives raise or lower the signal
Method in brief: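 First, HepG2 cells were transfected with reporter transcription units. Next, they were dosed for 24 h. Then RNA was isolated, converted to cDNA, PCR-amplified, FAM-labeled, HpaI-digested and analyzed by capillary electrophoresis.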

[20] = ATG_BRE_CIS: Attagene CIS-FACTORIAL HepG2 Assay for human Bone Morphogenetic Protein (BMP) Response Element (BRE) (AID 2282933); settings: HepG2 BMP response element reporter, Attagene transcription factor profiling; actives raise or lower the signal
Method in brief: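 Multiplexed cis-reporter assay, HepG2, 24 h exposure. mRNA from reporter units quantified via RT-PCR/CE; DMSO baseline; bidirectional curve fit.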

Measured: AC50

Chain of Aryl hydrocarbon receptor (Homo sapiens) (P35869 whole entry, looked up): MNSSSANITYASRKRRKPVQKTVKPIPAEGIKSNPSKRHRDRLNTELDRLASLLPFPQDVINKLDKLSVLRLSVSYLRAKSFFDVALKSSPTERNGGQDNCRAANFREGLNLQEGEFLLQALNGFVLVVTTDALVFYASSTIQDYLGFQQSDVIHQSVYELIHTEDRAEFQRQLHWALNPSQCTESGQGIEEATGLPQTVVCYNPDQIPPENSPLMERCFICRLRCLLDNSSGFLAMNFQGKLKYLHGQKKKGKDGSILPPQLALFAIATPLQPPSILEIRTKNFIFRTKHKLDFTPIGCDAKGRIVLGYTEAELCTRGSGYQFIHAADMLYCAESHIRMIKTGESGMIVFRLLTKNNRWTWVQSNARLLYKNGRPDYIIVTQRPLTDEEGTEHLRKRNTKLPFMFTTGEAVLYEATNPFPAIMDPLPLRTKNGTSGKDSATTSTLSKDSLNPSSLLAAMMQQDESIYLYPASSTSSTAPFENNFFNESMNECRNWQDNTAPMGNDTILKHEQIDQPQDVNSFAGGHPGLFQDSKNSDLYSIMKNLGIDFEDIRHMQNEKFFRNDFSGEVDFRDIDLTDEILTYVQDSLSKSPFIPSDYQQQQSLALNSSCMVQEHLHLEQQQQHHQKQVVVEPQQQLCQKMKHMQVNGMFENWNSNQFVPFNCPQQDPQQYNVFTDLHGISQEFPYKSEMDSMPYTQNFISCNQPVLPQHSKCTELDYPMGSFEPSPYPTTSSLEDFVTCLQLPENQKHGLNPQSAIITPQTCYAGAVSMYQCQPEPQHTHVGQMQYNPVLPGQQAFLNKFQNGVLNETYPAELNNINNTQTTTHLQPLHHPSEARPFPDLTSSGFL
Chain of Transcription factor E2F1 (Homo sapiens) (Q01094 whole entry, looked up): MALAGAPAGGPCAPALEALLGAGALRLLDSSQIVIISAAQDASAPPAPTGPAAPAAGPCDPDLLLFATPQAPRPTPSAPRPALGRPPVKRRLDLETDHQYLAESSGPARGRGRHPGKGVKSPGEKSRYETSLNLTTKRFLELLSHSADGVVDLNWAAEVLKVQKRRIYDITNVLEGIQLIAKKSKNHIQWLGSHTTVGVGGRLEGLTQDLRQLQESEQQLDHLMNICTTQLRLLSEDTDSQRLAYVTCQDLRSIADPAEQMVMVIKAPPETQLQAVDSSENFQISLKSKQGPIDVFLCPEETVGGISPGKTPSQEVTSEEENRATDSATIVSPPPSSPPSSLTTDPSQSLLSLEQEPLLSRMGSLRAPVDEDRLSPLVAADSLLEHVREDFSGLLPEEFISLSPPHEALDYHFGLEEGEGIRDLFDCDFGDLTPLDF
Chain of CCAAT/enhancer-binding protein beta (Homo sapiens) (P17676 whole entry, looked up): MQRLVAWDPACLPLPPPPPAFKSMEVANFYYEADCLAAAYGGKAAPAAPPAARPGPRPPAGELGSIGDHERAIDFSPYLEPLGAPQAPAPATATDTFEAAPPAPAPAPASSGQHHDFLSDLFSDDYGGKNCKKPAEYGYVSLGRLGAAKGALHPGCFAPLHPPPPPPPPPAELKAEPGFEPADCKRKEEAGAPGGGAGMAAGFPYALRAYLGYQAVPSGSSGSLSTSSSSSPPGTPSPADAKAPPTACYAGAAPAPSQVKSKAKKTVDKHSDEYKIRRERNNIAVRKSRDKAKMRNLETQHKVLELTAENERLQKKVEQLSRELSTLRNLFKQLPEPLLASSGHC
Chain of Retinoic acid receptor alpha (Homo sapiens) (P10276 whole entry, looked up): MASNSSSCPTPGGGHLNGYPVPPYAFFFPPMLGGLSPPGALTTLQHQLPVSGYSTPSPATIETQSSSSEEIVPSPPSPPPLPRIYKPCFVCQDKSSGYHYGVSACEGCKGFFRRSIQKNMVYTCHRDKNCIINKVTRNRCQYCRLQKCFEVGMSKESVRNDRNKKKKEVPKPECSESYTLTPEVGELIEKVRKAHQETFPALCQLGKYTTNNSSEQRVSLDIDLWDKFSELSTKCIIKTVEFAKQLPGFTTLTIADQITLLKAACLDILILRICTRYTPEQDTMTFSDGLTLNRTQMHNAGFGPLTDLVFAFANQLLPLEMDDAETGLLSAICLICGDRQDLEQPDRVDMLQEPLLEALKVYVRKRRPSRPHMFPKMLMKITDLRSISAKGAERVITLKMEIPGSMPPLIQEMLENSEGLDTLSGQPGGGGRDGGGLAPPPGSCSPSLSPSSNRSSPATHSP

Oc1ccc(Cl)cc1Cc1ccccc1
inactive: [1] | [2] | [3] | [4] | [5] | [6] | [7] | [8] | [9] | [10] | [11] | [12] | [13] | [14] | [15] | [16] | [17] | [18] | [19]
active: [1] 112 µM and 122 µM and 34.5 µM | [2] 116 µM and 35.4 µM and 66.2 µM | [4] 111 µM and 62.5 µM | [5] 114 µM [middle of 4 runs] | [6] 113 µM and 122 µM and 34.3 µM | [7] 150 µM and 99 µM | [8] 111 µM and 125 µM | [9] 88 µM | [10] 110 µM | [11] 13.4 µM | [12] 8.76 µM | [13] 15.2 µM | [14] 11.2 µM and 14.2 µM and 13.4 µM | [16] 12.7 µM | [17] 17.6 µM

CC(C)(C)C(O)/C(=C\c1ccc(Cl)cc1Cl)n1cncn1 (centres undefined)
active: [4] 175 µM
not listed: [20]
inactive: all other assays above

O=S(=O)(O)C(F)(F)C(F)(F)C(F)(F)C(F)(F)C(F)(F)C(F)(F)C(F)(F)C(F)(F)F
active: [1] 104 µM and 9.71 µM and 107 µM | [4] 111 µM | [5] 108 µM [middle of 4 runs] | [6] 111 µM and 107 µM | [8] 5.6 µM and 106 µM | [10] 110 µM and 9.67 µM | [11] 142 µM and 53.4 µM | [13] 61.4 µM and 191 µM and 89.9 µM | [15] 180 µM and 40.3 µM | [16] 26.9 µM [middle of 8 runs] | [17] 140 µM and 26.8 µM | [19] 128 µM and 48.9 µM
inactive: [1] | [2] | [3] | [4] | [5] | [6] | [7] | [8] | [9] | [10] | [11] | [12] | [13] | [14] | [15] | [16] | [17] | [20] | [19]

CCOc1nc(NC)nc(NC(=O)NS(=O)(=O)c2ccccc2C(=O)OC)n1
inactive: all assays above
